# Screening results from PubChem BioAssay.
# Pf growth 96h: Primary qHTS for delayed death inhibitors of the malarial parasite plastid, 96 hour incubation | 320,000 tested, 6.9% active | AID 504834, 2011 | Potency, µM (highest dose often 28.7 µM), without a hit: top-dose activity change, negative = inhibition, actives largely listed as inhibitors | P. falciparum luciferase reporter growth, 96 h; also: potency is read from the fitted curve at half-maximal effect
#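 Cell-based qHTS: luciferase-tagged P. falciparum in erythrocytes (2% hematocrit, 0.05% parasitemia final) incubated with compounds for 96 hours, 37 C, 5% CO2; luciferase detection reagent then added and luminescence measured.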
# HCV inh: qHTS Assay for Inhibitors of Hepatitis C Virus (HCV); Huh7.5.1 HCVcc-Cre infection, luciferase reporter, 44 h; Potency, µM (titrated, usually from 41.8 µM), for inactives: at the highest dose activity change, negative = inhibition, hits mostly inhibitors; 340,000 tested, 3.4% active; AID 651820, 2012; also: potency is read from the fitted curve at half-maximal effect
#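 Cells seeded at 1,000/well and cultured 4 h, then compounds added followed by HCVcc-Cre virus (~0.5 moi). After 44 h further culture, luciferase substrate was added, plates held 15 min at room temperature, and luminescence read for 15 sec.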
# Pf growth 48h: Primary qHTS for delayed death inhibitors of the malarial parasite plastid, 48 hour incubation. P. falciparum luciferase growth in erythrocytes, 48 h. Potency, µM (titrated, usually from 28.7 µM), for the others: at the highest dose activity change, negative = inhibition, hits mostly inhibitors. 310,000 tested, 5.9% active; also: potency is read from the fitted curve at half-maximal effect
#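 Here the parasites carry a stable luciferase gene and grow inside erythrocytes in Albumax-based RPMI medium with compound for one erythrocytic cycle. Activity is scored as loss of luminescent signal.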
# HCMV antiviral: qHTS Assay for inhibitors of the human cytomegalovirus (HCMV) | activity change, negative = inhibition, % at 57.5 µM | HFF cells, HCMV-luciferase reporter, 72 h; active compounds read low | 410,000 tested, 4.5% active; in the data active = activity change below about -60%; inconclusive = no clear call, values can overlap the other calls; inactive = above about -39%
#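 Steps: HFFs plated, 16 h 37C; compounds added; HCMV-luciferase added to MOI 1 PFU/cell; 72 h 37C; OneGlo reagent, 5 min room temperature; luminescence read, normalized to controls.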
# Numbers without * were called inactive; ? = inconclusive; . = no result given; ! = not confirmed by another sample; [ ] = another dose, or the depositor's remark. Only some compounds are listed: those with a hit (about 13% of all), similar ones and a draw of the others. Unless noted, calls follow the shape of the dose curve; as a rule, active = well fitted inhibition curve with a large enough effect; inconclusive = small, poorly fitted or top-dose-only effect, or another doubt; inactive = no such curve, though single readings can be large or run the other way. % is scaled to controls: 0 for no effect and ±100 for the full control effect.
SMILES,Pf growth 96h,HCV inh,Pf growth 48h,HCMV antiviral
Clc1cccc(N2CCNCC2)c1,13µM*!,7%,?,10
COc1ccc(NC(=O)CN(C)C(=O)c2ccccc2CCc2ccccc2)cc1,-6%,?,?,-22
CCNc1nc(NCC)n2c(SCC(=O)Nc3cc(OC)ccc3OC)nnc2n1,8.3µM*,15%,?,-7
Cc1cc(-n2c(C)cc(C(=O)CSc3nncn3C(C)C)c2C)no1,?,6%,?,-97*
C=CCn1c(SCn2nnc3ccccc3c2=O)nc2scc(-c3cccs3)c2c1=O,2.9µM*,-22%,14%,-3
Cc1cc(C)c2c(=O)cc(CSCC(=O)Nc3ccccc3Cl)[nH]c2c1,.,.,.,18
COc1ccc2c(c1)c1nc3n(c(=O)c1n2CC(=O)Nc1cc(C)[nH]n1)CCS3,18%,.,9%,-85*
CC(C)CC(=O)Nc1nnc(S(=O)(=O)N(C)Cc2ccc(Cl)cc2)s1,.,.,.,0
C=CCn1c(SCC(=O)Nc2ccccc2)nc2scc(-c3cccs3)c2c1=O,-11%,-21%,.,-17
Cc1noc(C)c1S(=O)(=O)N1CCCC(C(=O)Nc2ccc(C(C)C)cc2)C1 (centres undefined),.,.,.,28
Cc1ccccc1NC(=O)N[C@H]1CC[C@@]23CCCN2C(=O)CCC[C@H]3C1Cc1ccccc1 (some centres undefined),.,.,.,10
COc1ccc(-c2nc3ccccc3o2)cc1NC(=O)c1ccc(-c2cccc(Cl)c2C)o1,.,.,.,3
CN(C)S(=O)(=O)c1ccc(N2CCCC2)c(C(=O)Nc2nc(-c3cc(F)ccc3F)cs2)c1,?,?,-15%,34
COCCCN1C(=O)c2ccccc2CC1(C)C(=O)NC1CCCCC1 (centres undefined),.,.,.,41
COc1cc(C(C)=O)ccc1OCC(=O)Nc1ccccc1N1CCCCC1,?,?,13µM*,-37
O=C(CCl)N1c2ccccc2CCc2ccccc21,?,.,10µM*,-102*
COc1cccc(/C=N/NC(=O)CNC(=O)COc2ccccc2)c1O,-36%,-7%,?,11
CCOC(=O)c1cccc(NC(=O)NCc2cccn2Cc2ccccc2)c1,.,.,.,-11
CC(C)N1CCC(N2CCN(Cc3ccc(-c4ccc(Cl)cc4)o3)CC2CCO)CC1 (centres undefined),?,4µM*,2.3µM*,29
CCSc1ccccc1C(=O)N1CCN(c2ccc([N+](=O)[O-])cc2)CC1,37%,10µM*,-27%,-30
CC1(OC(=O)C2CCCC2)C(=O)C=C2C=C(c3ccsc3)N(CCCCO)C=C2C1=O (centres undefined),?,0%,?,?
COc1ccc(/C=C/c2c([N+](=O)[O-])c(=O)n(C)c(=O)n2C)c(OC)c1,2%,11µM*,?,0
Cc1ccc(S(=O)(=O)N2CCOCC2)cc1NC(=O)COC(=O)CSc1ccc(Br)cc1C,-24%,10%,.,-96*
COc1ccc(CN2CCOCCOCCOCCOCCOCC2)cc1,15%,16%,12%,11
Cc1ccc(C)c(C(C)NC(=S)NC2CCCCC2)c1 (centres undefined),37%,?,13µM*,?
SMILES,Pf growth 96h,HCV inh,Pf growth 48h,HCMV antiviral
CCC1CN(S(=O)(=O)c2cc(-c3cc(C)no3)ccc2C)c2cc(Cl)ccc2O1 (centres undefined),.,.,.,0
O=C(Nc1ccc(-n2cccc2)cc1)C1CC1,-23%,-3%,12µM*,16
CCN(CC)S(=O)(=O)c1ccc(C)c(NC(=S)NC2CCCCC2)c1,?,1%,15µM*,-22
CC(C)OC(=O)c1ccc(NC(=O)c2cccc(-n3cnnn3)c2)cc1,?,?,12µM*,?
COc1cccc(-n2nc(C(N)=O)c(O)cc2=O)c1,4%,11%,6%,-7
CCOc1ccccc1OCCn1nnc2ccccc21,10µM*,6%,0%,51
CC(Sc1nc(-c2ccccc2)cc(C(F)(F)F)n1)C(=O)N1CCCC1 (centres undefined),?,3%,3%,-15
CCOC(=O)c1c(-c2ccc(C)cc2)csc1NC(=O)c1cc(=O)c2cc(C)cc(C)c2o1,.,.,.,5
COc1cc2c(-c3ccc4cc[nH]c4c3)c(-c3ccsc3)oc(=O)c2cc1OC,2.3µM*,?,?,?
CCOC(=O)c1cnn(-c2cccc(Cl)c2)c1C1CCN(C(=O)OC(C)(C)C)CC1,.,.,.,1
CC1=C(C(=O)OCc2ccccc2)C(c2ccc(Cl)cc2)NC(=O)N1CCCCCC(=O)O (centres undefined),12µM*,?,?,12
